Compound activity (PubChem)
IMPase Li cell: qHTS Assay for Identifying the Cell-Membrane Permeable IMPase Inhibitors: Potentiation with Lithium; hit rate 0.35% among 210,000; AID 1457, 2008; CHO-M1 cells, IP1 TR-FRET (IP-One), carbachol + lithium; Potency, µM (highest dose often 59.4 µM), for inactives: at the top dose activity, negative = IMPase inhibition, hits mostly inhibitors;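 further: IP1 builds up when IMPase is blocked and the TR-FRET signal falls; plate controls were basal vehicle for no effect and high inhibitor control for full effect; nearly all actives have a fitted effect of over 50% in size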
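Readout is a homogeneous TR-FRET IP1 immunoassay (Ex 320, Em 665 and 620), where raised cytosolic IP1 lowers signal. Cells were CHO-M1 treated 30 min at 37C with test compounds plus a little lithium; AC50 values came from Hill-equation fitting.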
NPSR antagonist: qHTS Assay for Antagonists of the Neuropeptide S Receptor: cAMP Signal Transduction | CHO-NPSR cells, cAMP TR-FRET, antagonist mode | Potency, µM (titrated, usually from 38.3 µM), for the others: top-dose activity change, negative = inhibition, most hits filed as inhibitors | hit rate 1% among 220,000; further: nearly all actives have a fitted effect of over 50% in size
Target sequence (Q6W5P4 whole entry, looked up): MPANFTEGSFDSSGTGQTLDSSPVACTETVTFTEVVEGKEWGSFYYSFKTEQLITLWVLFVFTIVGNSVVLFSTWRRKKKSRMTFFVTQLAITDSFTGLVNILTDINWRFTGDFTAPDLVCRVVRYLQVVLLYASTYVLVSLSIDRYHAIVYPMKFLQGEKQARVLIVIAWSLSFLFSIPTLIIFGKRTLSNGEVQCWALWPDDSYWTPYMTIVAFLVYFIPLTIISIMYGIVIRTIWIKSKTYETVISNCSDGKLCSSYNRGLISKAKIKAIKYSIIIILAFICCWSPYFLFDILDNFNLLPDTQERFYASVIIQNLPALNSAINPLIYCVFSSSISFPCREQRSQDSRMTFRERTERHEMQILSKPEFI
ERK EGF inh: qHTS Assay for Inhibitors of the ERK Signaling Pathway using a Homogeneous Screening Assay; Stimulation with EGF. HEK293-V1b, EGF-stimulated phospho-ERK AlphaScreen. Potency, µM (doses to about 11.5 µM), inactives show top-dose activity change, negative = inhibition, usual class: inhibitors. hit rate 0.41% among 130,000;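 further: plate controls were stimulated vehicle wells for no effect and unstimulated vehicle basal for full effect; nearly all actives have a fitted effect of over 55% in size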
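V1b-HEK293, 1% FBS o/n; cpd 30 min 37C; EGF 25 nM final, 5 min; lyse 10 min; AlphaScreen beads 5 h RT. Normalized DMSO basal vs EGF max; Hill AC50.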
* hit, by the source's call; ? = inconclusive; . = not tested or not shown; [ ] = dose if it differs, or a comment. The full list was thinned out, with hits kept by preference. The call rests on the fitted dose curve; in most records, active means well fitted curve in the direction sought with a large enough effect; inconclusive means small, poorly fitted or top-dose-only effect, or another doubt; inactive means no such curve, though single readings can be large; an effect the other way counts as inactive or inconclusive. Unless noted, on the % scale 0 is the no-effect control and ±100 the full control effect; potency means the concentration at half of the fitted maximal effect.

SMILES	IMPase Li cell	NPSR antagonist	ERK EGF inh
C[C@@H]1CC=C[C@H]2[C@H]1C(=O)N(Cc1ccccc1)[C@H]2c1ccc(F)c(/C=C/c2ccccc2)c1	.	-58%	-3%[57.5 µM]
O=C1CC(=O)N(CCc2ccccc2)C(=O)N1CCc1ccccc1	19%[38.3 µM]	-13%[46.1 µM]	.
O=[N+]([O-])c1cnc(Sc2ccncn2)s1	.	?	14µM*
Cc1ccc(C)c(/C(O)=C2\C(=O)C(=O)N(CCCN3CCOCC3)C2c2cccnc2)c1 (stereo not drawn)	29%[38.3 µM]	10%[46.1 µM]	.
N#Cc1c(Sc2ncc(C(F)(F)F)cc2Cl)nsc1C/C=N\OCc1ccccc1Br	-1%[38.3 µM]	10µM*	.
CCn1c(SCc2nc3scc(-c4ccccc4)c3c(=O)[nH]2)nnc1-c1cccs1	25%	-5%	25µM*
S=c1nc(-c2ccccc2)n(Cc2cccnc2)c2c1CCCC2	.	-1%	-13%[57.5 µM]
Oc1ccc(/C=N/N2CCN(C3c4ccccc4-c4ccccc43)CC2)cc1O	.	10µM*	?
O=C(CN1C(=O)/C(=C/c2ccccc2)SC1=S)NNC(=O)c1ccccc1O	4%	-17%	14µM*
COc1ncc2nc(-c3cn(C)c4ccccc34)c(=O)n(CCc3ccccc3)c2n1	-11%	.	.
Cc1cccc(CNc2cc(-c3ccccc3C)ncn2)c1	8%	.	12%
CN(c1ccccc1)c1ccc(/C=C/[N+](=O)[O-])cc1	17%	?	?
COC(=O)c1sc(NC(=S)NC(=O)c2cccc(C)c2)nc1C	-9%	-26%	11%
COc1ccccc1[C@H]1C(c2ccccc2)=NN(c2ccccc2)[C@@H]1CO	25µM*	.	.
CN(C)c1ccc(C(=C2C=CC(=[N+](C)C)C=C2)c2ccc(N(C)C)cc2)cc1	374%	.	13µM*
Fc1ccc(-n2c(-c3ccc4ccccc4n3)n[nH]c2=S)cc1	3%	-2%	-1%
N[C@H](C(=O)O)c1cccc(O)c1	-15%	.	-5%
Cc1ccc(S(=O)(=O)c2cc3cc(Br)ccc3oc2=O)cc1	1%	?	4%
COc1cc(-c2nn3c(-c4ccco4)nnc3s2)cc(OC)c1OC	-6%[38.3 µM]	-6%[46.1 µM]	.
CC(=O)OCOC(c1ccc2ccccc2c1)P(=O)(OCOC(C)=O)OCOC(C)=O (stereo not drawn)	2%	.	.
Cc1cccc([C@@H]2CN(C)CCc3c2cc(O)c(O)c3Cl)c1	12%	.	-16%
CC(=O)Nc1ccc(-c2cc(-c3ccc(NC(C)=O)cc3)nc(-c3ccccc3)n2)cc1	32µM*	2%[46.1 µM]	.
O=S1(=O)N[C@H]2CC[C@@H]3NS(=O)(=O)N[C@H]4CC[C@H](N1)N4S(=O)(=O)N23	-11%	.	.
CC(C)N1C(=O)S/C(=C/c2ccc(Sc3nc4ccccc4[nH]3)o2)C1=O	13%	-5%	?
CCc1cc2ccc(OC)cc2nc1SCC(=O)Nc1cc(C)on1	?	10µM*	.
SMILES	IMPase Li cell	NPSR antagonist	ERK EGF inh
Cc1ccc(/C(O)=C2/C(=O)C(=O)N(CCN3CCOCC3)C2c2cccnc2)cc1 (stereo not drawn)	6%	16%[46.1 µM]	-4%
CO[C@H]1C=CO[C@@]2(C)Oc3c(C)c(O)c4c(O)c(c(C=NN5CCN(C6CCCC6)CC5)c(O)c4c3C2=O)NC(=O)C(C)=CC=C[C@H](C)[C@H](O)[C@@H](C)[C@@H](O)[C@@H](C)[C@H](OC(C)=O)[C@@H]1C	.	-32%	8.9µM*
Cc1ccc2nc3c(cc2c1)CN(Cc1ccco1)C(=NCC1CCCO1)S3 (stereo not drawn)	10%	-24%[46.1 µM]	.
CC1CCCN(Cc2c(O)ccc3c2O/C(=C\c2ccco2)C3=O)C1 (stereo not drawn)	3%	-45%	-6%
Cc1cc(NC(=O)CSc2nc(-c3ccccc3)c(C#N)c(=O)[nH]2)no1	7.9µM*	7.9µM*	.
OCc1cn(-c2ccccc2)nc1-c1ccc(-c2nn(-c3ccccc3)cc2CO)cc1	28µM*	?	.
CCC(Sc1nc(C)cc(=O)[nH]1)C(=O)Nc1nc(-c2ccccc2)cs1 (stereo not drawn)	36%[38.3 µM]	24%[46.1 µM]	.
O=C(O)/C=C\C(=O)Nc1ccccc1C#Cc1ccc(Br)cc1	-7%	13µM*	.
Cc1cccc(CNc2cc(-c3cccnc3)ncn2)c1	1%	.	16%
O=S(=O)(c1ccc(Cl)c(NC(=S)N/N=C/c2c(F)cccc2F)c1)N1CCOCC1	.	-24%[46.1 µM]	.
COC(=O)c1ccc2nc(-c3ccc(S(C)(=O)=O)cc3)cn2c1	11µM*	4%	-5%
Cc1nc2cnc(N(C)C)nc2n(CCc2ccccc2)c1=O	15%	.	.
COc1cc(C(CCN2CCOCC2)c2c(OC)cc(OC)c3ccc(=O)oc23)cc(OC)c1OC (stereo not drawn)	13%	.	.
Cc1cc2nc(-c3ccc(SCC(=O)NC(C)C)nc3)[nH]c2cc1C	3%	-18%	6%
Cc1ccccc1OCC(=O)Nc1sc(C(=O)Nc2cccc(C)c2C)c(C)c1C#N	1µM*	4µM*	.
Cn1c(/C=C/c2ccc([N+](=O)[O-])o2)nc2ccccc2c1=O	-10%[38.3 µM]	10µM*	.
O=C(O)CCC(=O)c1ccc[nH]1	-8%	.	.
COc1ccccc1/C=N\Nc1ccccc1[N+](=O)[O-]	.	5%	10µM*
COc1cc2c(cc1OC)C(c1ccccc1)CN(C)CC2 (stereo not drawn)	11%	-8%[46.1 µM]	-2%
CCCCOC(=O)C(C)Nc1n[nH]c(=S)[nH]c1=O (stereo not drawn)	-11%[38.3 µM]	-11%[46.1 µM]	.
CCCCC/C=C\C\C=C/C=C/C=C/[C@@H](SCC(NC(C)=O)C(=O)O)[C@@H](O)CCCC(=O)O (stereo partly drawn)	-1%	.	10%
O=C(CN1CCCC1)Nc1nnc(-c2cccs2)s1	-7%	16%	11%
COc1ccc(N2C3=C(CC4=C2CCCC4=O)C(=O)CCC3)cc1	8%	-29%	2%
O=C1CCC(=O)N1CCC(c1ccc(F)cc1)c1ccco1 (stereo not drawn)	21%[38.3 µM]	-4%[46.1 µM]	.
CCC(=O)OC1(C)C(=O)C=C2C=C(CCCNC(=O)OC(C)(C)C)OC=C2C1=O (stereo not drawn)	6%	.	-16%
SMILES	IMPase Li cell	NPSR antagonist	ERK EGF inh
c1ccc2c[n+](Cc3ccnc4ccccc34)ccc2c1	19%	.	.
CCOC(=O)CNC(=O)CSc1ncnc2c1cnn2-c1ccc(OC)cc1	8%[38.3 µM]	2%[46.1 µM]	.
O=[N+]([O-])c1ccc(/C=N/Nc2nc(N3CCCCC3)nc(N3CCCCC3)n2)cc1	17%	?	-10%
S=c1[nH]nc(-c2ccc3ccccc3n2)n1-c1cc(Cl)cc(Cl)c1	10µM*	-58%	13%
Fc1ccc(Nc2ncncc2-c2ccccc2C(F)(F)F)cc1	28%	.	.
CC(C)Cc1nc(N2CCN(C(=O)c3ccccc3)CC2)c(C#N)c2c1CCC2	20%[38.3 µM]	2µM*	.
CSc1ccc2c(c1)N(CCC1CCCCN1C)c1ccccc1S2 (stereo not drawn)	29%	13µM*	?
CCOC(=O)C1=C(C)n2c(s/c(=C/c3cccc([N+](=O)[O-])c3)c2=O)=NC1c1ccc(O)c(OC)c1 (stereo not drawn)	29%[38.3 µM]	7.9µM*	.
COc1cccc(N2CC(O)=C(c3nc4ccccc4s3)C2=N)c1	?	-20%	2%
COc1ccc(NC(=O)Cc2ccc(Cl)c(Cl)c2)cn1	-7%	-5%	-6%
Cc1ccccc1Nc1oc(-c2ccccc2)nc1-c1cccc2ccccc12	-5%	.	-3%
